# A selection: hits, their analogues and other compounds. The true share with any hit is near 4.8%.
# STAT1 act: STAT1 signaling activators, primary screen, cell-based, HTS, luciferase reporter; NIH 3T3 STAT1-luciferase reporter, IFN-gamma, luminescence; 100% = IFN-gamma alone, no compound; activation (% of control), % at 5.5 µM; actives 2.6% (n = 200,000);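 active = activation above the screen-wide mean activation plus 3 SD, cut at about 130% in these data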;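 note: raw ratio to IFN-gamma control signal so 100% means no change and 0% no light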
# APP 5UTR inh: inhibitors of APP translation via 5'UTR reporter, primary screen, APP 5'UTR luciferase, SH-SY5Y cells. SH-SY5Y APP 5'UTR-luciferase reporter, luminescence. actives 0.82% (n = 190,000). inhibition, % at 2 µM;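 active = inhibition above a set limit, derived from the sample mean plus 3 SD, cut at about 45% in these data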
# APP 5'UTR act: activators of APP 5'UTR luciferase reporter, primary screen, SH-SY5Y cells; AID 1276, 2008; SH-SY5Y APP 5'UTR luciferase reporter, luminescence; zero percent = DMSO vehicle wells; actives 1% (n = 190,000); activation, % at 2 µM;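 active = activation above a set limit, based on mean plus 3 SD of controls, cut at about 140% in these data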
# Wee1 stabilizer: Wee1 degradation inhibitors, primary screen, cell-based, HeLa, Wee1K328M-luciferase, luminescence. Wee1-like protein kinase (Homo sapiens), P30291. actives 1.2% (n = 220,000). HeLa Luc-Wee1K328M stability; 100% = proteasome inhibitor MG132 effect. reporter increase, % at 5 µM. AID 1321, 2008;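 active = activation above the mean of all tested compounds plus 3 SD, set per screening run, cut at about 8.8% in these data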;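 note: cells exposed to compound for 20 h before luminescence read; 0% = DMSO alone and 100% = MG132 at 30 µM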
# Target sequence (P30291 whole entry K328M): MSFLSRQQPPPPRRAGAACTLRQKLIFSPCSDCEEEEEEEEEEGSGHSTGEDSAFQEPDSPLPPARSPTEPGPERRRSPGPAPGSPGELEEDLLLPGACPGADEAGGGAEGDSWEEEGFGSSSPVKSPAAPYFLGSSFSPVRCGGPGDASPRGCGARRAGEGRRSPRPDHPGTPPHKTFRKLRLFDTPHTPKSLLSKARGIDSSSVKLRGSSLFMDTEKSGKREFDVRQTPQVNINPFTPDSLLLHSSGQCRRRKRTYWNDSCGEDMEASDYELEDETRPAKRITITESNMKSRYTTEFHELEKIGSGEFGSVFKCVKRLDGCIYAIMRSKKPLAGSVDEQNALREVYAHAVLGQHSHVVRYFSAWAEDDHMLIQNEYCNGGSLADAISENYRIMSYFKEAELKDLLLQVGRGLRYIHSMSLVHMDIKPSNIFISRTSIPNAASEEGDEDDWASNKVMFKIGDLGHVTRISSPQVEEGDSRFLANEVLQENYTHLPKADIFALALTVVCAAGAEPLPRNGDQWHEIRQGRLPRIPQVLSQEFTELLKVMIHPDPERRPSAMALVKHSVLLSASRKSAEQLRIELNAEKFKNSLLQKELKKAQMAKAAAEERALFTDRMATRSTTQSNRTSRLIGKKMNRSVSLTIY
# Hsp70 activator: Hsp70 transcriptional activators, primary screen, cell-based, HeLa, Hsp70 promoter luciferase, luminescence, 10 µM; activation, % at 10 µM; actives 0.04% (n = 200,000); AID 1203, 2008; HeLa Hsp70 promoter luciferase reporter; scaled: vehicle 0, proteasome-inhibitor control 100%;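 active = activation above the mean across all tested compounds plus 3 SD, cutoff set per campaign, cut at about 5.5% in these data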;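 note: 100% = MG132 at 30 µM as the positive control and 0% = DMSO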
# NF-kB neuron act: activators of NF-kB expression in neurons, primary screen, cell-based, HTS; human neuronal cells, NF-kB reporter expression; active compounds read high; fold change at 12.5 µM; actives 1.6% (n = 190,000); AID 1239, 2008; in the data active = fold change above about 3.3
# STAT1 act conf: STAT1 signaling activators, confirmation, cell-based, HTS, luciferase reporter. shares compounds with STAT1 act. NIH 3T3 STAT1-luciferase reporter, IFN-gamma potentiation, luminescence; 100% = IFN-gamma EC80 alone, no compound. activation (% of control), % at 5.7 µM. actives 97% (n = 1,200). AID 1262, 2008;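 active = activation above a set limit carried over from the earlier primary STAT1 screen, cut at about 140% in these data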;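 note: simple ratio to median IFN-gamma plus DMSO wells so 0% means no light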
# NFkB act STAT1ct: NF-kB reporter activators, TNF-alpha stimulated, counter-screen for STAT1 activator project, cell-based, HEK293T, luciferase luminescence. shares compounds with STAT1 act. 100% = TNF-alpha with vehicle only. activation (% of control), % at 5.7 µM. actives 43% (n = 1,200). AID 1306, 2008;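 active = activation above the mean of solvent-only control wells plus 3 SD, set per campaign, cut at about 130% in these data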;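 note: TNF-alpha given at a submaximal dose yielding about 80% of full reporter signal; values are well signal over median control so 100% means no change and 0% no light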
# STAT3 act STAT1c: STAT3 reporter activation by STAT1 hits, confirmation, counter-screen for STAT1 activator project, U3A cells, luciferase, luminescence. shares compounds with STAT1 act. IL-6; cells lack STAT1; 100 = IL-6 alone, no compound effect. activation (% of control), % at 5.7 µM. actives 46% (n = 1,200);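 active = activation above the solvent-only control well mean plus 3 SD, set per plate batch, cut at about 110% in these data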;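 note: 0% = no luminescence and 100% = median IL-6 plus DMSO wells; higher means more STAT3 reporter activation so hits are non-selective activators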
# * = called active by the depositor; / = no result shown.
SMILES,STAT1 act,APP 5UTR inh,APP 5'UTR act,Wee1 stabilizer,Hsp70 activator,NF-kB neuron act,STAT1 act conf,NFkB act STAT1ct,STAT3 act STAT1c
CN(C)c1ccc(/C=C/c2ccc3ccccc3[n+]2C)cc1,78,-17,17,-4,0,2.4,/,/,/
COc1ccc(/C=C/C(=O)NC(=S)N2CCN(c3ccccn3)CC2)cc1,/,/,/,-1,/,/,/,/,/
Nc1ccc(-c2nc3ccc([N+](=O)[O-])cc3[nH]2)cc1,182*,-72,72,4,0,7.1*,233*,147*,120*
COc1ccc(/C=C2\SC(=O)N(CCNC(=O)C3CC4C=CC3C4)C2=O)cc1 (centres undefined),159*,-202,202*,3,0,9.5*,146*,150*,134*
COc1ccc(-c2cc(-c3ccc(OC)cc3)[nH]n2)cc1,151*,-54,53,3,0,1.4,162*,123,94
C=CCSc1nncn1/N=C/c1ccc(OC)cc1,184*,-111,111,-2,0,3.4*,201*,146*,133*
COc1ccc(NC(=O)C2CCCN2C(=O)OC(C)(C)C)cc1 (centres undefined),100,0,0,0,0,1.2,/,/,/
CCO[C@@H]1OC(C(=O)NCc2nc3ccccc3[nH]2)=C[C@H](c2ccccc2)[C@H]1CCCO,96,-5,5,-2,0,0.87,/,/,/
CC(=O)C(/C=N/c1cc(-c2ccc(C)cc2)nn1-c1ccccc1)=C(\C)O,159*,-97,97,-1,0,2.1,161*,127,94
CCCC(=O)Nc1ccc2oc(-c3ccc(OC)c(Br)c3)nc2c1,108,-49,49,-3,1,1.5,/,/,/
COc1ccc2c(c1)cc(C)c1nnc(SCC(=O)N(C)c3nc(-c4ccccc4)cs3)n12,101,-18,18,-1,0,0.86,/,/,/
O=C(CSc1ccc(Cl)cc1)Nc1ccccc1N1CCN(C(=O)c2ccc(Cl)cc2)CC1,98,-5,5,-3,0,0.69,/,/,/
CC(Oc1ccc(Cl)cc1Cl)C(=O)Nc1ccncc1 (centres undefined),95,5,-5,-1,0,0.92,/,/,/
N#Cc1c(NC(=O)c2ccccc2)sc2c1CCC2,169*,-109,109,11*,0,3.8*,191*,118,103
CC(C)N(C(=O)c1ccc(C(=O)Nc2ccc([N+](=O)[O-])cc2)cc1)C(C)C,109,13,-13,-2,1,1.1,/,/,/
CC(=O)Cc1nsc(Nc2ccc(C)cc2)n1,156*,-92,92,6,0,3.1,190*,137*,122*
Cc1ccccc1NC(=S)Nc1ccccn1,/,/,/,0,/,/,/,/,/
CCOc1ccc(-c2nnc(NC3=NCCCCC3)o2)cc1,118,-122,122,1,0,4.1*,/,/,/
CCCCc1ccc(-c2ccc(Br)cc2)nc1,155*,-125,125,0,0,6*,223*,126,97
